Measured values reported in the supplement of paper PMC11732987, “Enantioselective OTUD7B fragment discovery through chemoproteomics screening and high-throughput optimisation” (Communications Chemistry, 2025).

Experiments:
Test in all cases: log2 ratio of Biotin-Ahx-Ub-VS probe labelling (fragment/DMSO); higher = less target engagement (more negative = stronger competition), active = hit call of the paper (q ≤ 0.05, log2 ratio ≤ -1)
Settings in all cases: compound concentration: 200 uM; treatment time: 3 h
USP19 = molecular target: T1, USP19 (UniProt O94966)
T1 sequence (whole entry): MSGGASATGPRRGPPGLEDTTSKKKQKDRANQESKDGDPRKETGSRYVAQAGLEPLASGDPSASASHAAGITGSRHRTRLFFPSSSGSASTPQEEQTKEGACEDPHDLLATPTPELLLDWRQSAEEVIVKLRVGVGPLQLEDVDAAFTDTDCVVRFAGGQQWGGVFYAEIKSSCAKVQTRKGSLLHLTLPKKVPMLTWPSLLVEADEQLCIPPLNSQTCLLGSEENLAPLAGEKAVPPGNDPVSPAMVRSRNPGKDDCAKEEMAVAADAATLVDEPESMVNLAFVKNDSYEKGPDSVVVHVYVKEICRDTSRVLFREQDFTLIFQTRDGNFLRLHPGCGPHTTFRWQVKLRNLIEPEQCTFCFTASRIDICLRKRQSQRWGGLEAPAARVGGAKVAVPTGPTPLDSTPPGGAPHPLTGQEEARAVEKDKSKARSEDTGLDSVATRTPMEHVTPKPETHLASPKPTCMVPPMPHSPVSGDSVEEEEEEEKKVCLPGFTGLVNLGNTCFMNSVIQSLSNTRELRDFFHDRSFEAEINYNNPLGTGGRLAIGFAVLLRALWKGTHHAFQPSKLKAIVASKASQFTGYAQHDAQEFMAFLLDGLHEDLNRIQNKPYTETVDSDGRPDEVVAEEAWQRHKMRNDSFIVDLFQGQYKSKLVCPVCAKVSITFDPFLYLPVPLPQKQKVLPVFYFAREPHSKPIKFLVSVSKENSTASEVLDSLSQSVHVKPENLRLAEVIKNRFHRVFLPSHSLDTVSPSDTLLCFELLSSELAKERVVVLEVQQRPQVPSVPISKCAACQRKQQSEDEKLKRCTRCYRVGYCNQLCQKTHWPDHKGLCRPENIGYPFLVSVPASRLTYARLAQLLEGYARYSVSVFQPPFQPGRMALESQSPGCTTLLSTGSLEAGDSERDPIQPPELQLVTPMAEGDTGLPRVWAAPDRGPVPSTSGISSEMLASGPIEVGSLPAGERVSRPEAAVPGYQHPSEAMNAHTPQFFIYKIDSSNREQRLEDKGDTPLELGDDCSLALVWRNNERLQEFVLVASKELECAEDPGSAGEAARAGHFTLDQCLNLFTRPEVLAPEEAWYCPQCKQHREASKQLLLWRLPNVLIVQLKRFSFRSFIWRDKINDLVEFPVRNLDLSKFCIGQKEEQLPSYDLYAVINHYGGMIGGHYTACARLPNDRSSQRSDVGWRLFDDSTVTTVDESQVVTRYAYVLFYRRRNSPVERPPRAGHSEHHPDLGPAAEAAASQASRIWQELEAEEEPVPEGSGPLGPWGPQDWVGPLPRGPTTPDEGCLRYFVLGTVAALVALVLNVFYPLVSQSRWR
Summary of the method: (§1)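 Each value is an average log2 ratio of fragment to vehicle, tested by unpaired t-test. The underlying Spectronaut label-free quantities were global-median-normalised, and only proteins with ≥2 unique peptides were included. Triplicate HEK293T lysate samples (495 µg) were exposed to fragment at 200 µM or vehicle for 3 h, then to Biotin-Ahx-Ub-VS at 0.5 µM final for 1 h, before NeutrAvidin enrichment of labelled DUBs, LysC and trypsin digestion, and diaPASEF LC-MS/MS.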

USP22 = molecular target: T2, USP22 (UniProt Q9UPT9)
T2 sequence (whole entry): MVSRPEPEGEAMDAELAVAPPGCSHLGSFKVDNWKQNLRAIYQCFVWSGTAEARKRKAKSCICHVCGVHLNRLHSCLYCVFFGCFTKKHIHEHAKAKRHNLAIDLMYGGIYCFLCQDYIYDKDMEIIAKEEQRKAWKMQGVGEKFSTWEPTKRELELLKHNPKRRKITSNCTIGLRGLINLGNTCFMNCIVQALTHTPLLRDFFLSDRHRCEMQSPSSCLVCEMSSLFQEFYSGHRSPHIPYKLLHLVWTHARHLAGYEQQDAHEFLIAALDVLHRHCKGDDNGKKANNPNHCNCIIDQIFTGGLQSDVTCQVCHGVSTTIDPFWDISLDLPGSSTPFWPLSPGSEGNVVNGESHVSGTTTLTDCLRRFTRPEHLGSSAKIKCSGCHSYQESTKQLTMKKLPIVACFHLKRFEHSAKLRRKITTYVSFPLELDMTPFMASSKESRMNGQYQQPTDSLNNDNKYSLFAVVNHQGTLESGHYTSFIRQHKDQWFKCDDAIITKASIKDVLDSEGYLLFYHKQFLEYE
Summary of the method: as §1

USP24 = USP24 (UniProt Q9UPU5)
Chain of USP24 (Q9UPU5 whole entry): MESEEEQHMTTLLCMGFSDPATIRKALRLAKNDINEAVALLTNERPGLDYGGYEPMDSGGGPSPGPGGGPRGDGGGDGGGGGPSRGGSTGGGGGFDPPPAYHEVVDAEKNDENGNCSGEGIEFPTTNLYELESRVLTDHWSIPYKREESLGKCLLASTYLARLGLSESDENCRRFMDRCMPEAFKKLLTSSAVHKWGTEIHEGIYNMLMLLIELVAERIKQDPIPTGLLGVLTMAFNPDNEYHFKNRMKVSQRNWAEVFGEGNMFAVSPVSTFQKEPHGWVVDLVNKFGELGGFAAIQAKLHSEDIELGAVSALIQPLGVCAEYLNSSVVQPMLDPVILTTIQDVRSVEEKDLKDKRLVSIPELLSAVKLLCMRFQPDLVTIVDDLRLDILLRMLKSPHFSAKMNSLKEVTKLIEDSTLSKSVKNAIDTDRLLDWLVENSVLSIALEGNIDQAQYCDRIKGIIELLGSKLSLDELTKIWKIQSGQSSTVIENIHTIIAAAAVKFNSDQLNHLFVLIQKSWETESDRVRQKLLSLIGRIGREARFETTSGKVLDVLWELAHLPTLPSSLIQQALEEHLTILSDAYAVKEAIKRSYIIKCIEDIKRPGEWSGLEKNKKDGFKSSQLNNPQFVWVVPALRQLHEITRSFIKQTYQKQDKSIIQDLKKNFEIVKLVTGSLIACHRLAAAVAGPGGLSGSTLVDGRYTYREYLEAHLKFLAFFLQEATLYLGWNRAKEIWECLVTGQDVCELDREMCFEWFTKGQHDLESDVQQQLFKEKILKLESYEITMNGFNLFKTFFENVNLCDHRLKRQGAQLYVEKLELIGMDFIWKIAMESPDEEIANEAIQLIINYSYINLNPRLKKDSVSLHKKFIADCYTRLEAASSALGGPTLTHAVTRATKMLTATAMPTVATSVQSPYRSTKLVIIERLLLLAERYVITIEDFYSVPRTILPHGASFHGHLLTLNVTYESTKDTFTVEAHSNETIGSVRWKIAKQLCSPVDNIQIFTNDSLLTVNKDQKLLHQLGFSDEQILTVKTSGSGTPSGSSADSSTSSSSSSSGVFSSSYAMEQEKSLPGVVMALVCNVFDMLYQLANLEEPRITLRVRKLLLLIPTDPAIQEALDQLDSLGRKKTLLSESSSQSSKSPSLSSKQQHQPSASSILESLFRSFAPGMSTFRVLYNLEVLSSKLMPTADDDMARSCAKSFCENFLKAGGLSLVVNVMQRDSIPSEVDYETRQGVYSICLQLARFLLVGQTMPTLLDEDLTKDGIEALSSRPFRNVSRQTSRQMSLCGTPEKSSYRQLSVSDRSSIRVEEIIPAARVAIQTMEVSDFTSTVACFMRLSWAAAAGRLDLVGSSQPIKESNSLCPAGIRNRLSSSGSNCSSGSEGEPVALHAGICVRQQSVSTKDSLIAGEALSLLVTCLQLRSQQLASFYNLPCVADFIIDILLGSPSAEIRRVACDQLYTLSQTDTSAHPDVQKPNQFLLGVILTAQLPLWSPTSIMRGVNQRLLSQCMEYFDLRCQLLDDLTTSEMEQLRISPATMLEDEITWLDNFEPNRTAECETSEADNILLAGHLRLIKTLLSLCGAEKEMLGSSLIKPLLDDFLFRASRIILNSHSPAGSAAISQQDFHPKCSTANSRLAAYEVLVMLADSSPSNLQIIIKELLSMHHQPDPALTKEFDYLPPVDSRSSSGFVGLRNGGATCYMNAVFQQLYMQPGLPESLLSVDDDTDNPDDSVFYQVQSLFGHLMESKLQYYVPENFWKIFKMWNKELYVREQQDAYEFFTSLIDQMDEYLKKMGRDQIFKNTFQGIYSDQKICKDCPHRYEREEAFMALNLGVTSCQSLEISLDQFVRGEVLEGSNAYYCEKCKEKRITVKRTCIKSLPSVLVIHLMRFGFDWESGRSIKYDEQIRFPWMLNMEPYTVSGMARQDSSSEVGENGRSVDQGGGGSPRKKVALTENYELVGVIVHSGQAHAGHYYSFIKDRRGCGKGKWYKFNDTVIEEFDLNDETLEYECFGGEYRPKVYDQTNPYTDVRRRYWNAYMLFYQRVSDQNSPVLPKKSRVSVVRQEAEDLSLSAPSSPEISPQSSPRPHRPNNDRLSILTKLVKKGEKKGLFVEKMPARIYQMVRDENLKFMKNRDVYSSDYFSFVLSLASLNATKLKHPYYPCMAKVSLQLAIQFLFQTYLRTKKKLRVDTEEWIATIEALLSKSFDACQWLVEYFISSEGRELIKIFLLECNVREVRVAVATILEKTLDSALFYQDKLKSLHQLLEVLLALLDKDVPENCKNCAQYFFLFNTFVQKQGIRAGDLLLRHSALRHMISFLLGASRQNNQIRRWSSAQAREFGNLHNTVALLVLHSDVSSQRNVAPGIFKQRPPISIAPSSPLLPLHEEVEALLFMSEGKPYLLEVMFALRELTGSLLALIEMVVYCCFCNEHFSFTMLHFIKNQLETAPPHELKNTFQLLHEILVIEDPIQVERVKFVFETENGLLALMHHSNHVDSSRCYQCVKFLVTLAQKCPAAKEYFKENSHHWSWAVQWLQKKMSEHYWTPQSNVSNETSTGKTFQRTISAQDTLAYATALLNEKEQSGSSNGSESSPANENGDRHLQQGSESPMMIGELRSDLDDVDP
Summary of the method: as §1

USP25 = molecular target: T3, USP25 (UniProt Q9UHP3)
T3 sequence (whole entry): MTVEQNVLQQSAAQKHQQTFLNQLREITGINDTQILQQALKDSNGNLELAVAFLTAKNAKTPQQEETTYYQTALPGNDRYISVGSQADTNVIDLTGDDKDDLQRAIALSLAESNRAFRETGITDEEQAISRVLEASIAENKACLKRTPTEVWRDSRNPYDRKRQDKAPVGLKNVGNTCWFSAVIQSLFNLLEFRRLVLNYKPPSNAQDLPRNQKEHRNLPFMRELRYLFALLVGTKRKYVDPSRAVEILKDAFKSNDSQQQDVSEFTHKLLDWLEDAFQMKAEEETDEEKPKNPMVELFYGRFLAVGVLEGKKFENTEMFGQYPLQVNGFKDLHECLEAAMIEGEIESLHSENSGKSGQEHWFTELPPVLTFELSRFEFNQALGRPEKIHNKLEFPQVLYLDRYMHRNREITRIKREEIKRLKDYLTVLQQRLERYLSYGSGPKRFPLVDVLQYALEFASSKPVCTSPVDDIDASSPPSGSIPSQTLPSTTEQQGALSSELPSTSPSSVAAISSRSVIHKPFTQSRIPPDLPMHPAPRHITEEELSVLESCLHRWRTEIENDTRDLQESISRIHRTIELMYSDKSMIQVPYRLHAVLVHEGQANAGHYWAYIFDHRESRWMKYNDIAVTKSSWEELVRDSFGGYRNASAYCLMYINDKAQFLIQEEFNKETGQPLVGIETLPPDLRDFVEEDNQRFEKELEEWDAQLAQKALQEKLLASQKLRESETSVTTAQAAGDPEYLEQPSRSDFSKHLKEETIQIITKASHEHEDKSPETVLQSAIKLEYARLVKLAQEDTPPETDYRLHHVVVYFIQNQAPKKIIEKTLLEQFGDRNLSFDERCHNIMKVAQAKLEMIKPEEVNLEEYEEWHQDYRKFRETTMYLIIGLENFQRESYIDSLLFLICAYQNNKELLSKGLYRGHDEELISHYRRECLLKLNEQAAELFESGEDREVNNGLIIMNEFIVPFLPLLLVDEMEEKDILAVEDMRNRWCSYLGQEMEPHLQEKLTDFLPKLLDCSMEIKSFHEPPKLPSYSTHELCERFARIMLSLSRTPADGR
Summary of the method: as §1

USP28 = molecular target: T4, USP28 (UniProt Q96RU2)
T4 sequence (whole entry): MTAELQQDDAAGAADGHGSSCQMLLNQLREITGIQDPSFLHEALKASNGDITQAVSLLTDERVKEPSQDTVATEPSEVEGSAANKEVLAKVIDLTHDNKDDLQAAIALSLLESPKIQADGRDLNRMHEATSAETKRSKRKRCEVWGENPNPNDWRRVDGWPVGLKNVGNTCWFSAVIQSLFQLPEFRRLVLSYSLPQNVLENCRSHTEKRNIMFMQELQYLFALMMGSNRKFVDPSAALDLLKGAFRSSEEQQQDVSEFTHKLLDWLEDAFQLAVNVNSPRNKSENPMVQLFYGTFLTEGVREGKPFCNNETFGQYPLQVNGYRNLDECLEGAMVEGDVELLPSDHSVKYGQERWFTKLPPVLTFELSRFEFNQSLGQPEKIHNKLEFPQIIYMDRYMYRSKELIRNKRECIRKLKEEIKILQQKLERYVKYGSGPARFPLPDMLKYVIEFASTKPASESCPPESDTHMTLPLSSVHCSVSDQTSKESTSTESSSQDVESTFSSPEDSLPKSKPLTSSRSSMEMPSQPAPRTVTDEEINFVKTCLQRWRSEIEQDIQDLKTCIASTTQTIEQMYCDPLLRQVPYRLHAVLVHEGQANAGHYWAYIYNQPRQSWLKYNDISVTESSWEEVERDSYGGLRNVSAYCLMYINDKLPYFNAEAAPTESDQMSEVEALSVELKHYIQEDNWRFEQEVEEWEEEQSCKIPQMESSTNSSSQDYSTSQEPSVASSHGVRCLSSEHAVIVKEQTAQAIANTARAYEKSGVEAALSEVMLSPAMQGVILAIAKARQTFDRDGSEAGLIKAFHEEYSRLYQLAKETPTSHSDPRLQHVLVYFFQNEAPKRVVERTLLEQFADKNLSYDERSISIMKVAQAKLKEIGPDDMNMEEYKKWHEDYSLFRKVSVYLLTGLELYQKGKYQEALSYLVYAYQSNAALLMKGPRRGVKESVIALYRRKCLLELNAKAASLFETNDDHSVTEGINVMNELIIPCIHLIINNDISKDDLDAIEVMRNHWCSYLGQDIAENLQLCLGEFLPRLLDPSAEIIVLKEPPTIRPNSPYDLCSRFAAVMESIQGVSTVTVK
Summary of the method: as §1

Measured: log2 ratio of Biotin-Ahx-Ub-VS probe labelling

CC(c1ccccc1)N(C)C(=O)CCl (stereo not given)
inactive: USP19 -0.444 | USP22 0.102 | USP24 -0.45 | USP25 -0.472 | USP28 -0.526
